The list is not random: actives were taken first. Their share in the collection is about 7.2%.
Efflux pump mplx: inhibitors of Candida efflux pumps in yeast, primary screen, S. cerevisiae, Nile Red, multiplex. inhibition, % at 10 µM. S. cerevisiae Candida pump triplex. AID 485275, 2010. 330,000 tested, 0.44% active;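 active = plate passing quality check with inhibition over a set limit, or well fluorescence over plate mean plus 4 SD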;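 note: Nile Red retained in pooled yeast measured as flow cytometry median fluorescence; 0% = buffer negative control and 100% = Enniatin B positive control; higher means more Nile Red kept so more efflux inhibition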
Mot1-301 SUMO: yeast Mot1-301 growth rescue at high temperature, primary screen, SUMOylation pathway inhibitor project, S. cerevisiae, ATP luminescence, 38.5C | S. cerevisiae Mot1-301 growth rescue; percent above DMSO median, 100 means doubled | growth rescue, % at 18.8 µM | 320,000 tested, 1% active;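 active = every valid replicate shows activation above 250% relative to neutral control wells; inactive = the rest, any valid replicate at or below 250%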;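 note: OY570 slx delta 5 strain wells were the positive control but not used for scaling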
AHR act: AHR activators, primary screen, cell-based, luminescence, luciferase reporter, human; 320,000 tested, 2.5% active; AHR-responsive luciferase reporter cells; Aryl hydrocarbon receptor (Homo sapiens), P35869; activation, % at 5 µM; in the data active = activation above about 47%;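 note: 0% = vehicle wells and 100% = reference agonist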
VLA-4 inh: inhibition in human VLA-4 binding assay, primary screen, VLA-4 allosteric modulator project, MLPCN library, flow cytometry, VLA-4 expressing cells | Integrin alpha-4 (Homo sapiens), P13612 | ligand binding flow cytometry | inhibition, % (about 7 µM as worked out from the volumes in the protocol) | 330,000 tested, 0.2% active | AID 2557, 2010; in the data active = inhibition above about 50%
ALR H2O2 inh: inhibitors of human ALR sulfhydryl oxidase, primary screen, biochemical, H2O2 detection, HRP-luminol luminescence, single point | purified ALR, DTT oxidation | FAD-linked sulfhydryl oxidase ALR (Homo sapiens), P55789 | AID 485317, 2010 | inhibition, % (test concentration not listed) | 290,000 tested, 3.8% active;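 active = mean replicate inhibition above about 79%, with every replicate also reaching it, limit read from the data; inconclusive = only one of the two criteria met; inactive = mean below limit and not every replicate reaching it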
Target sequence (P55789 whole entry, looked up): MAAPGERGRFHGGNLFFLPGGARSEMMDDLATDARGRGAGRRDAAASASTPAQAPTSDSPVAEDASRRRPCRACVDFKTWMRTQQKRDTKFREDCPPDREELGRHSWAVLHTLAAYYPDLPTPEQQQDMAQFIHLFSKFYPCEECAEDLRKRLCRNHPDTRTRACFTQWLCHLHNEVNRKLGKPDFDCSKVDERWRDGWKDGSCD
Bfl-1 A1 inh: caspase 3/7 activation in MEF A1-2A-BIM cells, primary screen, A1 inhibitor project, cell-based, luminescence, HTS | Caspase-Glo 3/7 luminescence, 3 h; percent of clofoctol response, vehicle zero | caspase activation, % (concentration not given with the values) | 330,000 tested, 0.066% active | AID 2462, 2010;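 active = over half of replicate activation scores above 10%, or exactly half above 10 with the replicate mean above 10; inconclusive = replicate mean below 10 yet half the replicates above 10; inactive = over half of replicates below 10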
* marks the source's active call; other numbers are inactive results; i = inactive; ? = inconclusive; . = no result given.

SMILES	Efflux pump mplx	Mot1-301 SUMO	AHR act	VLA-4 inh	ALR H2O2 inh	Bfl-1 A1 inh
CCn1c(SCC(=O)Nc2ccc(N3CCOCC3)cc2)nnc1C1CC1	0	-9	0	18	99*	0
Cc1cccc(N=C2NC(=O)/C(=C3/C(=O)N(C)c4ccccc43)S2)c1C	0	11	68*	-1	-5	1
O=C(CCCn1c(=S)[nH]c2ccccc2c1=O)NC1CCCCC1	0	-7	6	5	79*	0
COc1cccc(C(=O)Oc2ccc(N3C(=O)CCC3=O)c(C)c2)c1	0	7	1	-2	-8	1
Cc1ccc(/C=N/n2c(-c3cccnc3)n[nH]c2=S)s1	0	-4	3	-37	76*	1
Cc1nnc(-c2cnn(C)c2N)n1Cc1cccc(Cl)c1	0	1	54*	-3	2	0
COc1ccccc1C1C=C(c2ccc(C)cc2)Nc2nnnn21 (stereo not drawn)	0	-6	54*	-8	-2	1
CCc1c(C)nc(SCC(=O)Nc2nc(-c3ccc(OC)cc3)cs2)[nH]c1=O	0	-11	6	2	99*	1
O=C1/C(=C/c2cccnc2)SC(=S)N1CCc1ccccc1	0	-10	-1	3	-8	-1
COc1ccc(C(=O)N2CCN(c3ccccc3)CC2)cc1S(=O)(=O)N1CCOCC1	0	9	1	30	11	-1
CCN(CC)c1ccc(/C=N/NC(=O)Nc2nonc2N)cc1	0	-17	67*	11	99*	-1
COc1cccc(CNc2ccc(N3CCC(C)CC3)cc2)c1OC	0	15	0	-5	98*	1
Cc1ccc(NC2=C(NCCO)C(=O)c3ccccc3C2=O)cc1	0	-1	65*	0	100*	0
COCn1c(-c2ccc(OC)c(OC)c2)nc2ccccc21	0	-9	7	-4	-13	-4
N#CCC(=O)Nc1ccc(C(=O)OCC(=O)c2ccc3c(c2)OCO3)cc1	0	-14	2	4	99*	0
COC(=O)[C@@H](CC(C)C)NS(=O)(=O)N(Cc1ccccc1)[C@@H](CC(C)C)C(=O)OC	0	3	-1	-26	-4	-2
CCc1ccc(OCC(=O)NC(=S)Nc2ccc(C(C)=O)cc2)c(Br)c1	0	-11	76*	5	-4	0
Cc1ccc(C(=O)Oc2oc(-c3ccccc3)nc2C=Nc2ccc(N(C)C)cc2)cc1	0	0	58*	-1	57	-1
CCOc1ccc(S(=O)(=O)NC(Cc2c[nH]c3ccccc23)C(=O)O)cc1 (stereo not drawn)	0	93	18	-2	.	1
CCc1c(C(=O)Nc2ccc(S(=O)(=O)N3CCOCC3)cc2)csc1C	0	26	-2	-1	0	-1
S=C(NNC(=S)Nc1ccccc1)Nc1ccccc1	0	-12	2	-4	2	0
NNC(=O)c1sc(-c2ccccc2)cc1N	0	-3	66*	-120	-6	0
COc1c(C)cc(Br)cc1C(=O)Nc1cccc(NC(=O)c2ccco2)c1	0	7	-3	-10	.	0
Cc1oc2c(c1C(=O)Nc1cccc3ccccc13)CCCC2	0	11	14	6	-2	0
CN(C)c1ccc(N=Nc2nc3ccccc3n2C)cc1	0	-86	1	-1	70	-16
SMILES	Efflux pump mplx	Mot1-301 SUMO	AHR act	VLA-4 inh	ALR H2O2 inh	Bfl-1 A1 inh
CCOC(=O)N1CCC(NC(=O)CS(=O)Cc2nc(-c3ccccc3C)oc2C)CC1 (stereo not drawn)	0	4	1	1	99*	-1
C(=N/N1CCN(c2ccccc2)CC1)/c1ccncc1	0	-2	-5	3	97*	-1
COc1ccc(CNC2CCSc3ccccc32)cc1OC (stereo not drawn)	0	-3	9	0	3	1
COc1ccc(/C=N/NC(=O)c2ccccc2OC)cc1COc1ccccc1[N+](=O)[O-]	0	-3	66*	-11	-4	0
O=C(N/N=C/c1ccccc1O)c1ccc2c(c1)OCO2	0	2	31	-6	-8	-6
Cc1ccc(CN2CCN(CC(=O)N=Nc3c(O)[nH]c4ccccc34)CC2)cc1	0	8	10	0	-7	0
CCN(CC)c1ccc(NC(=O)c2cncc(Br)c2)cc1	0	-7	1	2	99*	0
Cc1ccc(Nc2nc(=O)[nH]nc2C)cc1	0	565	2	2	0	0
CCn1cc(Br)c(C(=O)Nc2cccc(SC)c2)n1	0	0	21	7	99*	-3
C/C(=N\NC(=O)Cc1c(C)[nH][nH]c1=O)c1ccc(Cl)c(Cl)c1	0	5	1	4	18	0
c1cncc(CNc2nc(-c3cccnc3)nc3ccccc23)c1	0	55	11	2	17	-1
CC(C)c1ccc(NC(=O)C2CCCN2S(=O)(=O)c2ccccc2F)cc1 (stereo not drawn)	1	-4	7	19	-3	0
CN=c1scc(C)n1/N=C/c1ccc(O)cc1	0	-2	-3	14	99*	-3
O=C(Nc1ccc2c(c1)OCCO2)c1ccccn1	1	185	9	29	-1	-8
CCOC(=O)C1CCN(Cc2cnc(Oc3ccc(N)cc3)s2)CC1	0	84	-1	2	98*	.
C=CCN=c1scc(C)n1/N=C/c1ccc(O)c(O)c1	0	47	45	3	99*	0
CCN(CC(=O)NCc1ccc(Cl)cc1)C(=O)CN1C(=O)NC(CC)(c2ccccc2)C1=O (stereo not drawn)	1	12	0	17	-5	0
CCn1c2ccccc2c2cc(/C(C)=N/O)ccc21	0	-6	8	8	98*	1
CN(C(=O)COC(=O)C1COc2ccccc2O1)c1c(N)n(Cc2ccccc2)c(=O)[nH]c1=O (stereo not drawn)	0	-1	5	-1	-1	0
Oc1ccc(N2CCN(C(c3ccncc3)c3nnnn3C3CCCC3)CC2)cc1 (stereo not drawn)	0	4	1	4	100*	0
COc1ccc(S(=O)(=O)N2CCCC(C(=O)NC3CC3)C2)cc1OC (stereo not drawn)	0	13	-1	11	1	0
